Pf growth 48h = Primary qHTS for delayed death inhibitors of the malarial parasite plastid, 48 hour incubation; P. falciparum luciferase growth in erythrocytes, 48 h; AID 504832, 2011; Potency, µM (highest dose often 28.7 µM), for the others: at the highest dose activity change, negative = inhibition, usual class: inhibitors; actives 5.9% (n = 310,000)
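Read-out is firefly luciferase luminescence from an integrated reporter in P. falciparum, so falling signal marks reduced parasite growth. Infected erythrocytes were at 2% hematocrit and 0.1% parasitemia (final) in Albumax-supplemented RPMI 1640.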
AmpC inh detg = qHTS Inhibitors of AmpC Beta-Lactamase (assay with detergent); actives 0.041% (n = 370,000); AID 485294, 2010; AmpC hydrolysis of nitrocefin, absorbance 480 nm, 0.01% Triton; P00811; Potency, µM (top dose mostly 114 µM), for the others: at the top dose activity change, negative = inhibition, most hits filed as inhibitors;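 further: 0% = no-compound wells and -100% = no-enzyme wells; nearly all actives have a fitted effect of over 25% in size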
Target sequence (P00811 whole entry, looked up): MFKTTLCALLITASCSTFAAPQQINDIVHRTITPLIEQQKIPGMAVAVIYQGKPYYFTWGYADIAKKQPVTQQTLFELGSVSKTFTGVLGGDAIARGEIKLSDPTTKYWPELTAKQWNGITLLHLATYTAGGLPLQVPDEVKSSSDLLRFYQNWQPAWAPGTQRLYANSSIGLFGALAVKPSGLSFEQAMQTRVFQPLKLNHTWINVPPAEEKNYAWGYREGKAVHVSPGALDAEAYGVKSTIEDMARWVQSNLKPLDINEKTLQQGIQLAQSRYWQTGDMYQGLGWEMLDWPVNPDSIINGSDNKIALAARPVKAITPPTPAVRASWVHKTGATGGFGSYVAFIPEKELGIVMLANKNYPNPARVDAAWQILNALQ
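AmpC (5.3 nM in the dispensed reagent) in 20 mM phosphate pH 7.0 with 0.01% (detergent screen) or 0.0001% Triton X-100 was preincubated with compounds for 15 min at room temperature. Nitrocefin was then added from an 800 uM solution, and hydrolysis was followed at 480 nm.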
HCV inh = qHTS Assay for Inhibitors of Hepatitis C Virus (HCV); actives 3.4% (n = 340,000); Potency, µM (highest dose often 41.8 µM), for inactives: at the top dose activity change, negative = inhibition, hits mostly inhibitors; Huh7.5.1 HCVcc-Cre infection, luciferase reporter, 44 h
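Luciferase read-out (15 sec integration) after a 15 min room-temperature substrate step quantifies HCVcc-Cre infection. Cells, 1,000 per well, had compound added 4 h post-plating, then virus at ~0.5 moi, and were cultured 44 h.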
AMA1 RON2 block = qHTS for Inhibitors of AMA1-RON; Towards Development of Antimalarial Drug Lead: Primary Screen. AlphaScreen AMA1-biotinylated RON2 peptide binding. Potency, µM (highest dose often 58.2 µM), for the others: top-dose activity change, negative = inhibition, hits mostly inhibitors. actives 0.2% (n = 360,000). AID 720542, 2013;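 further: 0% = vehicle wells and -100% = peptide control; nearly all actives have a fitted effect of over 45% in size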
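AMA1 (3D7) with his tag at 25 nM final met compounds first, then biotinylated RON2 peptide at 25 nM; detection used donor plus acceptor beads, 10 µg/mL apiece, read by AlphaScreen after 30 min at room temperature.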
Pf growth 96h = Primary qHTS for delayed death inhibitors of the malarial parasite plastid, 96 hour incubation | AID 504834, 2011 | Potency, µM (series often up to 28.7 µM), without a hit: at the top dose activity change, negative = inhibition, hits mostly inhibitors | actives 6.9% (n = 320,000) | P. falciparum luciferase reporter growth, 96 h
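96 h incubation, 37 C, 5% CO2, of luciferase-reporter P. falciparum-infected RBCs (2% hematocrit, 0.05% parasitemia final) with test compounds; endpoint luminescence.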
AmpC inh no detg = qHTS Inhibitors of AmpC Beta-Lactamase (assay without detergent) | P00811 | AmpC nitrocefin hydrolysis, absorbance 480 nm, 0.0001% Triton | Potency, µM (top dose mostly 57.1 µM), without a hit: at the highest dose activity change, negative = inhibition, usual class: inhibitors | actives 0.52% (n = 330,000);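 further: plate controls were no compound for no effect and no enzyme for full effect; nearly all actives have a fitted effect of over 20% in size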
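20 mM phosphate pH 7.0 + 0.01% (detergent screen) or 0.0001% Triton X-100; 5.3 nM AmpC reagent; cpd preinc 15 min RT; nitrocefin (800 uM stock) to start; A480 q20 s × 4 min; Activity was normalised to no-enzyme and no-compound control wells.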
The depositor's hits bear a star; i = inactive; ? = inconclusive; / = no result shown. Compounds with a hit are over-represented: about 11% of the library has one in this group of screens. The call rests on the fitted dose curve; in most records, active means well fitted curve in the direction sought with a large enough effect; inconclusive means small, poorly fitted or top-dose-only effect, or another doubt; inactive means no such curve, though single readings can be large; an effect the other way counts as inactive or inconclusive. Unless noted, on the % scale 0 is the no-effect control and ±100 the full control effect; potency means the concentration at half of the fitted maximal effect.

SMILES | Pf growth 48h | AmpC inh detg | HCV inh | AMA1 RON2 block | Pf growth 96h | AmpC inh no detg
CCc1ccccc1NC(=O)Cn1c(=O)n(Cc2ccccc2)c(=O)c2c(C)c(C(=O)N(C)C)sc21 | / | 7% | / | / | / | /
CCOC(=O)N1CCN(S(=O)(=O)c2ccc(C(=O)NNc3nc4cc(C)cc(C)c4s3)cc2)CC1 | ? | -1% | 3.5µM* | 58% | ? | 20%
Cc1ccccc1CN1CCCC(C(=O)Nc2ccccc2Oc2cccnc2)C1 (stereo unspecified) | 2.6µM* | 5% | -9% | -2% | 3% | 80%
CC(C)CCN1C(=O)c2ccc(C(=O)NCC3CCCO3)cc2C1=O (stereo unspecified) | 2% | 1% | 17% | 0% | 4.1µM* | -3%
Cc1nc2nc(CNC(=O)c3cccc(F)c3)nn2c(C)c1CCC(=O)Nc1ccc(F)cc1 | / | 11% | / | / | / | /
COc1ccc(NC(=O)c2ccccc2SC)cc1 | 48% | 6% | 19% | 0% | -21% | -16%
CCCn1c(O)c(N=NC(=O)CNC(=O)c2cccnc2)c2ccccc21 | -17% | -11% | ? | 0% | 36% | 4%
Cc1cc(/C=C2\SC(=O)N(C)C2=O)c(C)n1-c1ccc(O)cc1 | 280% | ? | ? | -5% | 275% | -39%
COc1cc([N+](=O)[O-])ccc1NC(=O)CC1SC(=Nc2ccc(F)cc2)N(CCC2=CCCCC2)C1=O (stereo unspecified) | ? | ? | ? | -2% | 1.9µM* | ?
C#CCNC(=O)C1=C[C@H](c2cn(C(C)=O)c3ccccc23)C[C@H](OCc2ccc(CO)cc2)O1 | ? | -7% | ? | -11% | 10µM* | 174%
Cc1ccccc1C1=NC(C(F)(F)F)(C(F)(F)F)c2c(n(C)c(=O)n(C)c2=O)N1 | ? | -11% | ? | 11% | ? | -17%
COc1cc(CNc2ccc3[nH]c(=O)[nH]c3c2)ccc1OCc1cccc(C)c1 | 0% | 1% | 6.3µM* | 0% | -4% | -30%
COCCNc1nc(N)c([N+](=O)[O-])c(NC2CCCCC2)n1 | ? | 0% | ? | -2% | ? | -12%
O=C(COc1ccc2ccccc2c1)Nc1ccc(S(=O)(=O)N2CCCCCC2)cc1 | 12µM* | 1% | -27% | -12% | ? | 18µM*
c1ccc(C2(CN3CCNC[C@@H]3CC3CCCCC3)CC2)cc1 | / | / | 22µM* | -1% | / | -4%
O=C(C1CCCN(S(=O)(=O)c2cccc3nsnc23)C1)N1CCN(c2cccc(Cl)c2)CC1 (stereo unspecified) | / | -8% | / | / | / | /
COc1cccc(Nc2nc3ccccc3c(=O)[nH]2)c1 | -19% | 2% | -9% | -5% | ? | 10µM*
Cc1cc(C(=O)NC2CC(C)(C)Cc3c2cnn3-c2cccc(F)c2)n(C)n1 (stereo unspecified) | ? | -9% | ? | -2% | 9.3µM* | 166%
O=C(Nc1cccc(-c2cccc(Cl)c2)c1)C1CCN(Cc2nccs2)CC1 | / | / | / | 1% | / | /
Cn1c(=O)n(C)c2cc(N3CCOCC3)c(NC(=O)c3ccc(C(C)(C)C)cc3)cc21 | / | 27% | / | / | / | /
N=C1S/C(=C\c2cccc3ccccc23)C(=O)N1c1ccc(F)cc1 | 12µM* | ? | ? | -23% | -12% | -19%
CCOC(=O)N1CCN(S(=O)(=O)c2ccc(F)c(C(=O)Nc3ccc(C)c(Cl)c3)c2)CC1 | 13µM* | ? | ? | -5% | -3% | 58%
Cc1cc(C(=O)OCC(=O)N2CCN(C(=O)c3ccco3)CC2)c(C)n1-c1ccc(F)cc1 | 12µM* | -9% | -19% | 0% | 21% | 130%
O=C(Nc1ccc(N2CCCC2)cc1)C(c1ccccc1)c1ccccc1 | / | -3% | -1% | -20% | 4.7µM* | -7%
CC(=O)c1ccc(NC(=O)C(C)Sc2nnc3ccccn23)cc1 (stereo unspecified) | ? | -9% | -4% | -16% | 9.3µM* | -21%
SMILES | Pf growth 48h | AmpC inh detg | HCV inh | AMA1 RON2 block | Pf growth 96h | AmpC inh no detg
CCc1cc2cc(C(=O)Nc3ccccc3F)sc2s1 | 204% | -6% | ? | 2% | 9.3µM* | -36%
Cc1nnc(NC(=O)CSc2nc3ccccc3o2)s1 | 23% | ? | -2% | -4% | ? | -6%
Cc1ccc(C)c(NC(=O)c2ccc3c(c2)CCCN3S(C)(=O)=O)c1 | / | 21% | / | / | / | /
COc1ccc(S(=O)(=O)N2CCCCCC2)cc1NC(=O)CCc1cc(OC)c(OC)c(OC)c1 | / | / | -14% | 0% | / | /
COc1cc(OC)cc(-c2c(-c3cccs3)c3cc(-c4cnc(N)nc4)ccc3n2C)c1 | / | / | ? | -1% | / | -14%
Cc1ccc(NC(=O)c2ccccc2N2C(=O)C3C4C=CC(C5CC45)C3C2=O)cc1C (stereo unspecified) | ? | 0% | -12% | -3% | 9.3µM* | 46%
CCc1ccc(-c2cc(C)no2)cc1S(=O)(=O)N1CCN(C(=O)c2ccco2)CC1 | ? | -1% | ? | -4% | 9.3µM* | 137%
O=C(Cn1c(NCCO)nc2ccccc21)c1ccccc1 | 11% | 4% | 16% | 2% | 9.3µM* | -30%
CCC(NC(=O)NC1CCCCC1)c1ccccc1 (stereo unspecified) | 7% | 3% | 0% | -14% | i | -2%
C/C(=N/NC(=O)CNC(=O)c1ccccc1F)c1ccc2c(c1)CCCC2 | 3% | -3% | 3% | 25% | 13% | -51%
CNC(=S)N(Cc1ccco1)Cc1cc2cc(OC)c(OC)cc2[nH]c1=O | ? | 9% | 2% | -4% | -56% | 0%
CCCNC(=O)Cn1c(=O)n(CC2CCC(C(=O)NC)CC2)c(=O)c2sccc21 (stereo unspecified) | / | -4% | / | / | / | /
O=C(C1=COCCO1)N1CCN(S(=O)(=O)c2cccc(Cl)c2Cl)CC1 | ? | ? | 8% | 7% | 15µM* | 39%
COc1ccc(N(CC(=O)NCc2ccc(Cl)cc2)S(=O)(=O)c2c(C)nn(C)c2C)cc1 | -11% | -2% | 6% | -10% | 2% | 164%
N#C/C(=C\c1c(Oc2ccc(Br)cc2)nc2ccccn2c1=O)c1nc2ccccc2s1 | / | 0% | / | / | / | /
